Values without a mark were called inactive. The rule behind the calls is not given here.

For the test, the target named is Pantothenate synthetase (Mycobacterium tuberculosis (strain ATCC 25618 / H37Rv)) (UniProt P9WIL5). The test is described as follows: Coupled enzyme confirmation of inhibitors against recombinant Mtb PanC (AID 375).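 Note: 0% = full reaction with vehicle and 100% = no enzyme background.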 Particulars: coupled enzyme assay; at 10 µM, stronger effect = higher value.
Sequence of Pantothenate synthetase (Mycobacterium tuberculosis (strain ATCC 25618 / H37Rv)) (P9WIL5 whole entry, looked up): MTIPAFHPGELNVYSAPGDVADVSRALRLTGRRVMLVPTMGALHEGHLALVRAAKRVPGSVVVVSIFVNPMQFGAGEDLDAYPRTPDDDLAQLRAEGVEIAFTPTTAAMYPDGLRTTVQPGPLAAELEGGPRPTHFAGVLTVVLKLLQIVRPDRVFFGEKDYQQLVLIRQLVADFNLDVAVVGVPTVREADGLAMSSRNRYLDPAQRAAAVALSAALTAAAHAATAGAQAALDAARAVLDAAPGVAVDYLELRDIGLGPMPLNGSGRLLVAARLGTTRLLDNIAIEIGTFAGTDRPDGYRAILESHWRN
For orientation: inhibition means how much of the control response was suppressed. As for `Cc1nnc(SCCn2c(Br)nc3c2c(=O)n(C)c(=O)n3C)s1`, the inhibition was 1%.

With `COc1ccc(/C(O)=C2/C(=O)C(=O)N(CCCN(C)C)C2c2ccc(Cl)cc2)cc1OC` (stereo not drawn), the inhibition is 3%.

For the molecule `O=C(OCC(=O)c1cccs1)C1=COCCO1`, the inhibition is 0%.

As for `Cn1c(=O)c2c(nc(CN3CCCCC3)n2CCc2ccccc2)n(C)c1=O`, the inhibition is 1%.

Consider `O=C(c1ccco1)N1CCN(S(=O)(=O)c2ccc3c(c2)CCN3C(=O)C2CCC2)CC1`, for which the inhibition was 0%.

In the case of `CCCCCCC(=O)c1c(C)[nH]c(C(=O)OCC)c1C`, the inhibition was 1%.

In the case of `Cc1c(C)[n+](=O)c2c(n1[O-])CCCCC2`, the inhibition is 1%.

As for `Cc1ccc(S(=O)(=O)N2CCN(C(=O)CSc3nnnn3C)C2)cc1`, the inhibition was 1%.

For `CC(NC(=O)c1cc2c(=O)n(C)c3ccccc3c2n1C)c1ccc2c(c1)OCCO2` (stereo not drawn), the inhibition is 3%.

For `COC(=O)Cn1cnc2c(nnn2-c2ccc(C)cc2)c1=O`, the inhibition was 0%.

Regarding `COCCn1nnnc1C(C(C)C)N(Cc1cccnc1)Cc1ccccc1Cl` (stereo not drawn), the inhibition is 2%.

For the molecule `Cc1cc(C(=O)Nc2sc3c(c2C#N)CCCCC3)cs1`, the inhibition was 0%.

Regarding `CCN(c1c(C)n(C)n(-c2ccccc2)c1=O)S(C)(=O)=O`, the inhibition is 5%.

For the molecule `CC1CCc2nn(CC(=O)NCCN3CCCCC3C)cc2C1` (stereo not drawn), the inhibition is 0%.

As to `Cn1c(=O)n(CCN2CCOCC2)c(=O)c2c1nc1n2CCN1c1ccccc1`, the inhibition was 2%.

In the case of `O=C(O)CCc1ccc(-c2cccs2)n1NC(=O)c1ccco1`, the inhibition was 0%.

Consider `O=C(NC1CCCCC1)C(c1ccc(Cl)cc1)N(C(=O)c1cnccn1)c1ccc2c(c1)OCO2` (stereo not drawn), for which the inhibition is 0%.

Regarding `Nc1nnnn1/N=C/c1ccccc1OCc1ccccc1`, the inhibition is 0%.

In the case of `Cc1c(C(=O)NCc2cccnc2)oc2ccc(S(=O)(=O)N3CCCCC3)cc12`, the inhibition was 0%.

For `CCOc1ccc(Cn2nnc(C(=O)NCc3ccc(OC)cc3)c2N)cc1`, the inhibition is 2%.

With `O=C(CN1CCN(C2CCCCC2)CC1)Nc1ccccc1-c1ccccc1`, the inhibition is 6%.

For `Cc1ccc(N2C(N)=NC(N)=NC23CCCC3)c(C)c1`, the inhibition is 3%.

Take `CCNC(=O)N1c2ccc(OCC)cc2C(C)=CC1(C)C`: the inhibition is 0%.
